# In PubChem BioAssay (Tox21):
# Results filed as inconclusive are left out. Values without a mark were called inactive. Calls come from the whole dose curve; as a rule, active = well fitted cell-killing curve with a large enough effect in the repeat runs; inconclusive = weak or mixed curves, or effect the other way; inactive = flat fitted curve, though single readings scatter.
# Assay: qHTS assay to identify small molecule agonists of the constitutive androstane receptor (CAR) signaling pathway - cell viability counter screen (AID 1224836); note: nearly all actives have a fitted effect of over 45% in size
# Details: HepG2-CYP2B6-hCAR viability, CellTiter-Fluor, 23 h, PK11195 added to every well; series mostly up to 92.4 µM; viability change, negative = cytotoxic: at the top concentration
# From the text: U.S. Tox21 Program National Center for Advancing Translational Sciences [NCATS] NIH Chemical Genomics Center [NCGC] U.S. Environmental Protection Agency [EPA] National Institutes of Environmental Health Sciences [NIEHS] National Toxicology Program [NTP] U.S. Food and Drug Administration [FDA] Tox21 Assay Overview: The constitutive androstane receptor (CAR) is a nuclear receptor which regulates multiple drug metabolizing enzymes (DMEs) and transporters. Activating CAR will generally increase the transcription and subsequent translation of CYP2B6 and CYP3A4. These two DMEs represent about 50% of the drug metabolizing potential in the body. […] Recently, there have also been studies performed indicating CARs role in energy metabolism and cancer therapy. Therefore, inducing CARs activity could have a potential effect on diabetes and cancer. Identifying environmental toxins and compounds which modulate CAR, through the use of the Tox21 10K compound collection, will be an important step in determining the toxicity and potential therapeutic effects these factors will have on the human body. To differentiate true CAR agonists from cytotoxic substances, the assay is multiplexed with a cell viability assay.
# Tox21 Assay Protocol Summary: A double-stable (hCAR and CYP2B6-2.2kb) transfected cell line, derived from human hepatoma (HepG2) cells, was utilized for the duration of the quantitative high-throughput screens. The HepG2-CYP2B6-hCAR cells were dispensed at 2500 cells/4 uL/well in 1536-well white solid bottom plates using a Multidrop Combi. After the assay plates were incubated at 37 C/5% CO2 for 4 hrs, 23 nL of compounds at 15 concentrations (from 5-48 columns) or positive control (from 1 to 4 columns) were transferred to the assay plates using a Pintool station. One uL of PK11195 (final concentration = 0.75 uM) was added, using a Flying Reagent Dispenser, inside each well. After a 23 hr incubation period at 37 C/5% CO2, 1 uL of CellTiter-Fluor reagent was added into each well of the assay plates using a Flying Reagent Dispenser. The fluorescence intensity in the plates was then measured using a ViewLux plate reader.
# % is set by controls: 0 for no effect and ±100 for the full control effect.
row,Structure (SMILES),"viability change, negative = cytotoxic"
1,CCC#N,-0.111%
2,CCOc1nc(C(Cl)(Cl)Cl)ns1,-4.99%
3,CC(COc1ccc(Oc2ccccc2)cc1)Oc1ccccn1 (stereo not given),3%
4,CCOC(=O)/C=C(C)/C=C/C[C@@H](C)CCCC(C)C,-8.78%
5,CCCSP(=O)(OCC)Oc1ccc(Br)cc1Cl (stereo not given),1.53% [at 42.5 µM]
6,CC1CCCCC1NC(=O)Nc1ccccc1 (stereo not given),-0.61%
7,c1cc[c]([Hg][c]2ccccc2)cc1,1.57%
8,CN1C(=S)CN=C(c2ccccc2)c2cc(Cl)ccc21,-1.84% [at 42.5 µM]
9,CC(N)=S,0.166%
10,O=C(O)C(Br)CBr (stereo not given),16.9%
11,O=C(Cc1ccccc1)OCc1ccccc1,-12.6%
12,O=[N+]([O-])c1ccc2c3c(cccc13)CC2,-11.1%
13,COC(=O)C(C)Oc1ccc(Oc2ccc(Cl)cc2Cl)cc1 (stereo not given),-5.6%
14,COC(=O)COc1ccc(Cl)cc1Cl,4.85%
15,CCOP(=S)(OCC)Oc1ncn(-c2ccccc2)n1,-3.52%
16,c1coc(-c2nc3ccccc3[nH]2)c1,-2.71%
17,COc1cc(OC)nc(NC(=O)NS(=O)(=O)c2ncccc2C(=O)N(C)C)n1,6%
18,CCCCOC(=O)c1ccccc1C(=O)O,-1.62%
19,CC(C(=O)c1ccccc1)N(C)C (stereo not given),0.607% [at 42.5 µM]
20,O=C(O)c1ccc2[nH]cc(CCCCN3CC=C(c4ccccc4)CC3)c2c1,0.718% [at 42.5 µM]

row,Structure (SMILES),"viability change, negative = cytotoxic"
1,CC(C)CC(N(C)C)C1(c2ccc(Cl)cc2)CCC1 (stereo not given),0.714% [at 42.5 µM]
2,O=[N+]([O-])c1cccc2cccnc12,2.82%
3,CCN(CC)CCOC(=O)C(C)(c1ccccc1)c1ccccc1,-1.96% [at 42.5 µM]
4,CCCCc1c(C)nc(NCC)[nH]c1=O,-4.93%
5,COc1ccc2c(c1OC)CN1CCc3cc4c(cc3C1C2)OCO4 (stereo not given),-8.25% [at 42.5 µM]
6,NC1=NC(=O)C(c2ccccc2)O1 (stereo not given),1.79% [at 42.5 µM]
7,CCOC(=O)C(c1c(O)c2ccccc2oc1=O)c1c(O)c2ccccc2oc1=O,0.273% [at 42.5 µM]
8,C[C@]1(O)CC[C@H]2[C@@H]3CCC4=CC(=O)CC[C@]4(C)[C@@]3(F)[C@@H](O)C[C@@]21C,-4.1%
9,CCS(=O)(=O)C(C)(C)S(=O)(=O)CC,9.9% [at 42.5 µM]
10,[Cl][Sn]([Cl])([Cl])[Cl],-1.41%
11,Cc1ncsc1CCCl,10.2% [at 42.5 µM]
12,CCC1(c2ccccc2)C(=O)NC(=O)NC1=O,4.76%
13,CC1(C)COP(Oc2ccccc2)OC1,-0.682%
14,[O]=[Cd],-2.69%
15,C=CC1CC=CCC1 (stereo not given),4.19%
16,Cc1ncc(CNC(=O)N(CCCl)N=O)c(N)n1,10.2% [at 42.5 µM]
17,C=C(C)CN(CC)c1c([N+](=O)[O-])cc(C(F)(F)F)cc1[N+](=O)[O-],1.91%
18,COC(=O)c1ccccc1S(=O)(=O)NC(=O)Nc1nc(C)cc(C)n1,1.32%
19,COc1cc(OC)nc(Sc2cccc(Cl)c2C(=O)O)n1,-7.4%
20,ClC(Cl)Br,3.81%
